From PubChem BioAssay AID1740 (National Center for Advancing Translational Sciences (NCATS), 2009) come the findings set out here.

Inconclusive results are not listed. A number with no mark means an inactive call. The source made the active and inactive calls. Calls follow the shape of the dose curve; as a rule, active = well fitted activation curve with a large enough effect; inconclusive = small, poorly fitted or top-dose-only effect; inactive = no such curve, though single readings can be large or run the other way.

A short description of the assay: Confirmation Concentration-Response Assay for Enhancers of SMN2 Splice Variant Expression. The following applies: HEK293 SMN2-exon7-luciferase splicing reporter, luminescence, 30-36 h; series mostly up to 46.1 µM; activation: at the top concentration. An excerpt:
NIH Chemical Genomics Center [NCGC] NIH Molecular Libraries Probe Production centers Network [MLPCN] MLPCN Grant: R03 MH084179-01 Assay Submitter (PI): Elliot Androphy NCGC Assay Overview: Spinal muscular atrophy (SMA) is caused by insufficient levels of the survival motor neuron protein SMN. The SMN locus on chromosome 5q13 contains two inverted copies of SMN called SMN1 and SMN2 which are 99% identical at the amino acid level. SMN1 is a fully functional protein and SMN2 skips exon 7 90% of the time. Skipping of exon 7 produces non-functional protein product. 10% of the SMN2 protein includes exon 7 and is fully functional. In the SMA disease state, mutations in the SMN1 locus are the cause of the disease state. Because only 10% of SMN2 is of the fully functional form, it is not sufficient to overcome the deficiency produced by the loss of the SMN1 product. A therapy that either increase the amount of SMN2 product made or to increase the inclusion of exon 7 has been proposed for the treatment of SMA. We have designed an assay to identify small molecules that can increase the amount of functional SMN2 product by appending a luciferase reporter gene after the native SMN2 gene, such that inclusion of exon 7 in the expressed product places the luciferase sequence in frame, thus generating functional luciferase enzyme.
NCGC Assay Protocol Summary: This screen utilizes a luciferase reporter gene assay, combining the promoter with the major portion of the native SMN2 cDNA (exons 1 -7, intron 8 , exon 8 fused to luciferase) stably expressed in HEK293 cells. Compounds that increase luciferase signal presumably enhance expression of the functional SMN2 splice variant. Passaging media contained DMEM w/ glutamax (+phenol red) 10% FCS, 1x pen/strep, 200 ug/ml hygro, 1x sodium pyruvate. Assay media contained DMEM w/ glutamax (-phenol red) 10% FCS, 1x pen strep, 1x pyruvate Sequence, Parameter, Value, Description (1) Cells, 5 uL, 2000 cells/well, 1536 TC treated White solid bottom plate (2) Time, 10-12 hours, 37C 5% CO2 (3) Compound, 23 nl, MLSMR Library (4) Control Compound, 23 nL, Sodium butyrate st 4.5mM (final) conc (5) Time, 30-36 hours, 37C 5% CO2 (6) Reagent, 3 ul, One Glo (TM) from Promega (7) Time, 5-15 minutes, Room temp (8) Detector, Viewlux: luminescent read, 60 second integration, high speed 2x binning Keywords: Spinal muscular atrophy, SMA, SMN2, high throughput screening, MLSMR, MLPCN, NIH Roadmap, qHTS and NCGC
For the compound `Clc1ccc(-c2nnc(-c3ccccc3)c(N3CCSCC3)n2)cc1`, the “activation” value is -1.83% [at 22.7 µM].

As for `c1coc(CNc2ncnc3ccccc23)c1`, the “activation” value is -53.2%.

Turning to `CC(C)(C)n1nnnc1C(c1ccc2ncccc2c1)N1CCSCC1` (stereo not given), the “activation” value is -2.06%.

For the compound `O=C(NCc1cccs1)C(=O)NCC1OCCCN1S(=O)(=O)c1ccccc1` (stereo not given), the “activation” value is 10.3%.

Consider `FC(F)(F)c1nnc(-c2ccccc2)nc1Oc1ccccc1`, for which the “activation” value was 0.177% [at 22.7 µM].

Take `O=C(Cc1c(F)cccc1Cl)N1CCN(C(=O)c2ccco2)CC1`: the “activation” value was -5.31%.

Regarding `Clc1ccc(-c2nnc(-c3ccc(Br)cc3)c(N3CCSCC3)n2)cc1`, the activation was -10.7% [at 9.48 µM].

For the compound `COc1nc(-c2ccccc2)nnc1-c1ccccc1`, the Potency is 2510 nM (active).

Turning to `Cc1ccc(-c2nnc(-c3ccccc3)c(N3CCOCC3)n2)cc1`, the activation was 3.26% [at 9.48 µM].

As to `O=C1CCC(C(=O)Nc2cccc3ccccc23)N1` (stereo not given), the “activation” value is 13%.

For `c1coc(CNc2ncnc3nc[nH]c23)c1`, the “activation” value was 6.63%.

As for `COc1ccc(-c2csc(N3CCC(C(N)=O)(N4CCCCC4)CC3)n2)cc1`, the “activation” value is -36.3% [at 22.7 µM].

For the compound `CCOc1ccc2nc(N3CCC(C(=O)N4CCN(c5ccccn5)CC4)CC3)sc2c1`, the “activation” value is -40.3% [at 22.7 µM].

As to `Cc1ccc(-c2csc(NC(=O)C3CCN(S(=O)(=O)c4cccs4)CC3)n2)cc1`, the “activation” value was -64.2% [at 22.7 µM].

For the compound `Clc1nc(NCC2CCCO2)c2[nH]cnc2n1` (stereo not given), the “activation” value is -10.1%.

Take `NC(=O)N1c2ccccc2C=Cc2ccccc21`: the “activation” value was -12.8%.

For `CCC(=O)n1nc(NCc2ccccc2OC)nc1NCc1ccccc1OC`, the “activation” value was -36.1%.

Consider `CC(/C=C/C(=O)NO)=C\[C@@H](C)C(=O)c1ccc(N(C)C)cc1`, for which the Potency was 1120 nM (active).

Take `COc1ccc(-c2csc(N3CCC(c4ccccc4)CC3)n2)cc1`: the “activation” value was -18% [at 22.7 µM].

With `COCCCN1C(=O)C(=O)/C(=C(/O)c2ccc3c(c2)CC(C)O3)C1c1cccnc1` (stereo not given), the “activation” value was 8.87%.

Regarding `OCCCNc1nc(-c2ccc(Cl)cc2)nnc1-c1ccc(Br)cc1`, the “activation” value is -29.8% [at 22.7 µM].

Regarding `COc1ccc(OC)c(-c2csc(N3CCC(c4ccccc4)CC3)n2)c1`, the “activation” value is -18.9% [at 22.7 µM].

With `Clc1nc(NCc2ccco2)c2[nH]cnc2n1`, the “activation” value is -44.5%.

Turning to `CC1CN(c2nc(-c3ccc(Br)cc3)nnc2-c2ccccc2)CC(C)N1` (stereo not given), the activation was -5.21% [at 9.48 µM].

`Clc1nc(NCc2cccs2)c2[nH]cnc2n1`: the “activation” value is -49.8%.

For the compound `Clc1ccc(-c2nnc(-c3ccccc3)nc2N2CCSCC2)cc1`, the activation is 6.97% [at 9.48 µM].

`NC(=O)C1(N2CCCCC2)CCN(c2nc(-c3ccc(Br)cc3)cs2)CC1`: the “activation” value was -43.5% [at 22.7 µM].

On to `Cc1[nH]c2ccccc2c1-c1nc(-c2ccc(Cl)cc2)nnc1-c1ccccc1`, for which the “activation” value is 13.1% [at 22.7 µM].

On to `Cc1ccc(-c2nnc(-c3ccccc3)c(-c3ccccc3)n2)cc1`, for which the “activation” value was 5.5% [at 22.7 µM].

For `O=C(Nc1nc(-c2ccc3ccccc3c2)cs1)C1CCN(S(=O)(=O)c2cccs2)CC1`, the “activation” value is -43.5% [at 22.7 µM].

For `N#C/C(=C\Nc1ccccc1SC(F)(F)F)c1nc(-c2ccc(Cl)cc2)cs1`, the “activation” value was -29.8%.

Turning to `Clc1ccc(-c2nnc(-c3ccccc3)nc2-c2c[nH]c3ccccc23)cc1`, the activation was -10.1% [at 9.48 µM].

`CN(Cc1ccccc1)Cc1c(F)cccc1F`: the “activation” value was -9.07%.

As to `O=C(Nc1cccnc1)/C(N=Nc1c(Cl)cccc1Cl)=C(\O)c1ccccc1`, the “activation” value is -12.1%.

Turning to `O=C(NCCc1cn2ccsc2n1)c1cccs1`, the “activation” value is 1.45%.

In the case of `FC(F)(F)c1cccc(-c2nnc(-c3ccccc3)c(N3CCOCC3)n2)c1`, the activation was -5.49% [at 9.48 µM].

Regarding `CCCSc1nnc2c(n1)OC(c1sccc1C)Nc1ccccc1-2` (stereo not given), the Potency is 2000 nM (active).

On to `Cn1cnc2c(NCc3ccco3)ncnc21`, for which the “activation” value was -5.32%.

As to `CCOc1c(Cl)cc(C(=O)Nc2ccccc2C(=O)O)cc1Cl`, the Potency is 2820 nM (active).

As for `Cn1c(C(=O)NCc2cccs2)cc2oc3ccccc3c21`, the Potency was 2820 nM (active).
